The values below come from PubChem BioAssay (Tox21).

Assay [1] can be described thus: A CellTox Green Cytotoxicity Assay to monitor cytotoxicity in HepG2 cells - 0 hour (AID 1224882). Note: nearly all actives have a fitted effect of over 35% in size. In short, it runs like this:
(§1)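 HepG2 cells, 600/well, preincubated 5 h with CellTox Green dye, then exposed to Tox21 compounds in DMSO at 37 C for up to 40 h. Dead-cell DNA fluorescence read at the indicated time point.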

Assay [2] can be described thus: A CellTox Green Cytotoxicity Assay to monitor cytotoxicity in HEK293 cells - 8 hour (AID 1224884). Note: nearly all actives have a fitted effect of over 35% in size. In short, it runs like this:
(§2)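 HEK293 cells, 600/well, were preincubated 5 hours and then exposed to compounds at 37 C for up to 40 hours. A cell-impermeant cyanine dye staining dead-cell DNA was read by fluorescence at 0, 8, 16, 24, 32 and 40 h time points.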

Assay [3] in a line: qHTS RealTime-Glo MT Cell Viability Assay in HEK293 cells - 8 hour (AID 1224887). Note: nearly all actives have a fitted effect of over 50% in size. Note: potency is the fitted concentration of half-maximal effect. In short, it runs like this:
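600 cells/well were plated with the nonlytic NanoLuc/prosubstrate reagent, pre-incubated 5 h, then given 23 nL of compound in DMSO. Incubation at 37 C for 40 h, with luminescence from viable-cell-reduced substrate read repeatedly from 0 h.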

Assay [4] is described as follows: A CellTox Green Cytotoxicity Assay to monitor cytotoxicity in HEK293 cells - 16 hour (AID 1224888). Note: nearly all actives have a fitted effect of over 35% in size. The procedure, abridged: as §2
Assay [5] in a line: qHTS RealTime-Glo MT Cell Viability Assay in HepG2 cells - 0 hour (AID 1224889). Note: nearly all actives have a fitted effect of over 50% in size. Note: potency is the fitted concentration of half-maximal effect. The procedure, abridged: (§3)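 Compound treatment began 5 h after plating HepG2 cells (600/well) with NanoLuc luciferase and prosubstrate. Plates stayed at 37 C for 40 h; luminescence was captured at six time points, 0 h through 40 h.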
(In general: In qHTS, concentration-response curves come from the screen itself.)

Assay [6] can be described thus: A CellTox Green Cytotoxicity Assay to monitor cytotoxicity in HepG2 cells - 8 hour (AID 1224890). Note: nearly all actives have a fitted effect of over 45% in size. The procedure, abridged: as §1
The nature of assay [7]: qHTS assay to identify small molecule antagonists of the estrogen receptor alpha (ER-alpha) signaling pathway using the BG1 cell line in the presence of 0.1 nM 17-beta-estradiol - cell viability counter screen (AID 1259241). Note: nearly all actives have a fitted effect of over 40% in size. In short, it runs like this: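 In this screen, hormone-deprived VM7Luc4E2 cells were seeded at 4,000 per well, dosed with compound and 0.1 nM estradiol final, and incubated 22 hr at 37C and 5% CO2; fluorogenic live-cell protease signal reported viability.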

Assay [8] is described as follows: qHTS assay to identify small molecule antagonists of the androgen receptor (AR) signaling pathway using the MDA cell line in the presence of 0.5 nM R1881 - cell viability counter screen (AID 1259242). Note: nearly all actives have a fitted effect of over 45% in size. In short, it runs like this: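 MDA-kb2 cells (MMTV-luciferase, AR/GR responsive) were treated with compounds plus 0.5 nM R1881 (final) for 16 hr at 37C, 0% CO2. Viability was then read in the same wells as live-cell protease fluorescence (CellTiter-Fluor, 30 min).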

Assay [9] is described as follows: qHTS assay to identify small molecule phospholipidosis (PLD) inducers (AID 1259344; active = well fitted curve in the direction sought with a large enough effect; an effect the other way counts as inactive or inconclusive). In short, it runs like this: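 Fluorescent phospholipid staining (LipidTOX Red) measured by automated microscopy in fixed HepG2 cells after 24 h treatment; nuclei counterstained with Hoechst 33342; amiodarone as reference inducer.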
Assay [10] in a line: qHTS assay to identify small molecule HDAC inhibitors (AID 1259364). Note: top concentration of the series differs between compounds; nearly all actives have a fitted effect of over 45% in size. In short, it runs like this: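 Wild-type HCT-116 cells, plated overnight at 37 C, exposed to compounds 2 hr at 37 C; luminogenic HDAC-Glo substrate then added 30 min at room temperature. Luminescence reports relative endogenous class I/II HDAC activity.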
Assay [11] in a line: qHTS assay to identify small molecule HDAC inhibitors - cell viability counter screen (AID 1259365). Note: series mostly up to about 92 µM; nearly all actives have a fitted effect of over 50% in size. In short, it runs like this:
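Measured quantity is CellTiter-Glo luminescence from wild-type HCT-116 cells after compound incubation of 2hr at 37C, 5% CO2; reagent developed 30min at room temperature.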

A short description of assay [12]: qHTS assay to identify small molecule agonists of the sonic hedgehog signaling (Shh) pathway (AID 1259368; calls by dose curve;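 note: NIH/3T3-derived 3T3Gli1-Luc cells carrying a stable Gli1-driven firefly luciferase reporter; series mostly up to about 92 µM; nearly all actives have a fitted effect of over 15% in size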). The procedure, abridged: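 NIH/3T3-derived 3T3Gli1-Luc cells with stably integrated Gli1-driven firefly luciferase, 2,000 cells/well, compounds added after 4 hr. Incubated 24 hr at 37C, 5% CO2; luminescence read after 30 min with luciferase reagent at room temperature.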

Assay [13] is described as follows: A CellTox Green Cytotoxicity Assay to monitor cytotoxicity in HepG2 cells - 32 hour (AID 1224883). Note: nearly all actives have a fitted effect of over 50% in size. In short, it runs like this: as §1
Assay [14] is described as follows: qHTS RealTime-Glo MT Cell Viability Assay in HepG2 cells - 16 hour (AID 1224885). Note: nearly all actives have a fitted effect of over 50% in size. In short, it runs like this: as §3
Assay [15] is described as follows: qHTS RealTime-Glo MT Cell Viability Assay in HEK293 cells - 24 hour (AID 1224886). In short, it runs like this: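 Quantitative high-throughput screen of the Tox21 10K library in HEK293: cells and RealTime-Glo reagents plated together, compound added at 5 h, luminescence monitored through 40 h at 37 C.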
Assay [16] addresses Estrogen receptor (Homo sapiens) (UniProt P03372). The assay can be described thus: qHTS assay to identify small molecule antagonists of the estrogen receptor alpha (ER-alpha) signaling pathway using the BG1 cell line in the presence of 0.1 nM 17-beta-estradiol (AID 1259244). Note: nearly all actives have a fitted effect of over 50% in size. In short, it runs like this:
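VM7Luc4E2 cells (endogenous full-length ER-alpha, 4×ERE-luciferase), kept 5 days in phenol red-free, charcoal-stripped FBS medium; 4,000 cells/well. Compounds added with 0.1 nM (final) 17beta-estradiol, 22 hr at 37C; luminescence read with ONE-Glo after 30 min.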

Assay [17] can be described thus: qHTS assay to identify small molecule agonists of the sonic hedgehog signaling (Shh) pathway - cell viability counter screen (AID 1259366). Note: nearly all actives have a fitted effect of over 50% in size. Note: potency is the fitted concentration of half-maximal effect. The procedure, abridged:
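In quantitative high-throughput format, 3T3 Gli1-Luc cells were exposed to compounds for 24hr and multiplexed for viability using CellTiter-Fluor, incubated 1hr at 37C before the fluorescence read.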

A short description of assay [18]: qHTS assay to identify small molecule antagonists of the sonic hedgehog signaling (Shh) pathway - cell viability counter screen (AID 1259367). Note: nearly all actives have a fitted effect of over 55% in size. Note: potency is the fitted concentration of half-maximal effect. The procedure, abridged: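 Using CellTiter-Fluor, viability of Gli1-Luc reporter 3T3 cells is read by fluorescence in the wells used for the Shh luciferase assay. Treatment lasts 23 hr with conditioned medium, then reagent 1 hr at 37C.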

Assay [19] is described as follows: qHTS assay to identify small molecule antagonists of the sonic hedgehog signaling (Shh) pathway (AID 1259369; calls by dose curve; note: nearly all actives have a fitted effect of over 45% in size; note: potency is the fitted concentration of half-maximal effect). The procedure, abridged:
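NIH/3T3-derived Gli1-Luc reporter cells plated 4 h, dosed with compound, then stimulated with conditioned medium for 24 h at 37 C. Firefly luciferase luminescence read after 30 min with detection reagent at room temperature.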

In assay [20] the target is Androgen receptor (Homo sapiens) (UniProt P10275). Briefly: qHTS assay to identify small molecule antagonists of the androgen receptor (AR) signaling pathway using the MDA cell line in the presence of 0.5 nM R1881 (AID 1259243). Note: nearly all actives have a fitted effect of over 50% in size. Note: potency is the fitted concentration of half-maximal effect. The procedure, abridged:
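MDA-kb2 cells (MMTV-luciferase, responsive to AR and GR) at 3,000/well, rested 5 h at 37C, 0% CO2, then given compounds plus 0.5 nM R1881 (final) for 16 hr. Luciferase read with ONE-Glo after 30 min at room temperature.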

The structures appear in SMILES notation. A number with no mark means an inactive call. Results filed as inconclusive are left out. Activity calls are given as the source filed them. Unless noted, calls come from the whole dose curve; as a rule, active = well fitted curve in the direction sought with a large enough effect in the repeat runs; inconclusive = weak or mixed curves; inactive = no such curve, though single readings can be large; an effect the other way counts as inactive or inconclusive.

Estrogen receptor (Homo sapiens), sequence (P03372 whole entry, looked up): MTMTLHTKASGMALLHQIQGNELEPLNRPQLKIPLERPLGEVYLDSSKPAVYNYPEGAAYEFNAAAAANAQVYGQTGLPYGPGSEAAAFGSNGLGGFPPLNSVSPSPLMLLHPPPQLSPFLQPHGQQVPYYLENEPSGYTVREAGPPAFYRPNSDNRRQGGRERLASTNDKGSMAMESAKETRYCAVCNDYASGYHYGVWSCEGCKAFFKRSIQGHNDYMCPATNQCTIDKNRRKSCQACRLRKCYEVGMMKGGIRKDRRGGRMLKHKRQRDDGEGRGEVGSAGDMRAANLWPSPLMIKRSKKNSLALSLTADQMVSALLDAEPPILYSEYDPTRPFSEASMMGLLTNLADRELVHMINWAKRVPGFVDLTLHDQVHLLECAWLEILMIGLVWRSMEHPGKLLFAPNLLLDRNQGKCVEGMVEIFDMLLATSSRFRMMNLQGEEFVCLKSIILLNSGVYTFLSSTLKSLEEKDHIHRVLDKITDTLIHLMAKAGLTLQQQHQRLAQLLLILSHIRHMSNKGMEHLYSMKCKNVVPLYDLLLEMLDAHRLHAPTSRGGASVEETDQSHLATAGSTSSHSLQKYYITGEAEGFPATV
Androgen receptor (Homo sapiens), sequence (P10275 whole entry, looked up): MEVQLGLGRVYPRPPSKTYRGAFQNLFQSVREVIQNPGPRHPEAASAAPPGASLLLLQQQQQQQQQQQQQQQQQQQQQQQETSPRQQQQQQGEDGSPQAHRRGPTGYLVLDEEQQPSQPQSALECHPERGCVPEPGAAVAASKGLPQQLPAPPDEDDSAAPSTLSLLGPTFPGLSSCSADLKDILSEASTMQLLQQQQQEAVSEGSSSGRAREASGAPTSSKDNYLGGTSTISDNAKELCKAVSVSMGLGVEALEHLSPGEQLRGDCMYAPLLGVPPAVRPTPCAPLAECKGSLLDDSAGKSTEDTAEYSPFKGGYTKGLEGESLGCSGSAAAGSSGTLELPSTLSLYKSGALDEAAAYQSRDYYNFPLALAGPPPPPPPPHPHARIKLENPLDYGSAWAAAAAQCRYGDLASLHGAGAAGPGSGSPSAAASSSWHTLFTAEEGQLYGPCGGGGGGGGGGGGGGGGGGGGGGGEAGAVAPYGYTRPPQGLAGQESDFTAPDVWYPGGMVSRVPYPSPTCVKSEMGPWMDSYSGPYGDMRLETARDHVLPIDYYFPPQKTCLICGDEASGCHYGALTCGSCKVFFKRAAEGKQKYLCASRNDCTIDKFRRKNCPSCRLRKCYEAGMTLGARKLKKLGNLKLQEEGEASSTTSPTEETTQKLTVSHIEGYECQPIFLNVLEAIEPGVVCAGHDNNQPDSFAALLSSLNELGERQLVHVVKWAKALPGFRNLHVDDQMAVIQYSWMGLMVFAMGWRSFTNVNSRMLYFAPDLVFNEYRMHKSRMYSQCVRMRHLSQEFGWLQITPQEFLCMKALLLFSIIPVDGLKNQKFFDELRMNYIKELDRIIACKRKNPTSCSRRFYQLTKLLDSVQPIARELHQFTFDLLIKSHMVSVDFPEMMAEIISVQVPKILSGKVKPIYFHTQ

On to `CCCCOc1ccc(CC(=O)NO)cc1`, for which the Potency result in [1], in [2], in assay [4], in assay [5], in assay [6] and in assay [7] was “inactive” each time. Further, the Potency entry in [8], in assay [9] and in [10] was “inactive” in each case. For the same compound, the Potency in assay [3] was 2.13 µM (active). For the same compound, the compound was classed as inactive in [11] and in [12].
In the case of `CCCC(=O)OCC`, the Potency result in assay [13], in assay [2], in [14], in assay [15], in assay [3] and in [4] was “inactive” in each case. In addition, the Potency entry in assay [5], in assay [6], in [7], in assay [8], in assay [16] and in assay [10] was “inactive” each time. For the same compound, the Potency result in [17] and in [18] was “inactive” throughout. The compound was classed as inactive in assay [11] and in assay [12]. For the same compound, the Potency in [19] is 68.6 µM (active).
`CCOC(=O)C1=C(C)NC(C)=C(C(=O)OC)C1c1cccc([N+](=O)[O-])c1` (centres undefined): the Potency entry in [1], in assay [13], in [4], in assay [6], in assay [7] and in [8] was “inactive” throughout. The Potency entry in assay [16], in [9] and in assay [10] was “inactive” in each case. In assay [5], the Potency was 7.56 µM (active). Besides, the compound was classed as inactive in [11] and in assay [12].
As for `O=S1(=O)N=C(O)c2ccccc21`, the Potency result in assay [1], in assay [2], in assay [14], in [15], in assay [3] and in [4] was “inactive” each time. For the same compound, the Potency entry in [5], in [6], in assay [7], in [8], in [10] and in assay [17] was “inactive” throughout. In addition, the Potency result in [18] and in [19] was “inactive” throughout. The compound was called inactive in assay [11] and in assay [12].
As to `CC(Cc1cccc(C(F)(F)F)c1)NCCOC(=O)c1ccccc1` (centres undefined), the Potency result in assay [1], in assay [2], in assay [14], in assay [4], in assay [5] and in assay [7] was “inactive” in each case. Moreover, the Potency result in assay [8], in [9], in [10], in assay [17] and in [18] was “inactive” each time. Further, the call in assay [11] and in assay [12] was inactive.
As for `CC(C)(C)C1CCCCC1O` (centres undefined), the Potency result in [1], in assay [14], in assay [15], in assay [3], in assay [4] and in assay [5] was “inactive” in each case. The Potency result in assay [6], in assay [7], in assay [8], in assay [16], in assay [10] and in [17] was “inactive” each time. Also, the Potency entry in assay [18] and in assay [19] was “inactive” each time. Moreover, the compound was called inactive in assay [11] and in assay [12].
As for `CC(C)CCCC(C)CCO` (centres undefined), the Potency entry in assay [1], in assay [2], in [14], in [3], in [4] and in [5] was “inactive” in each case. The Potency result in [6], in [7], in assay [8], in assay [20], in [16] and in [10] was “inactive” throughout. Further, in [18], the Potency result was “inactive”. In addition, the call in assay [11] and in assay [12] was inactive. Also, the Potency in [19] was 61.1 µM (active).
As to `CCN1CCC[C@H]1CNC(=O)c1c(OC)ccc(Br)c1OC`, the Potency entry in assay [13], in assay [2], in assay [14], in assay [15], in assay [3] and in assay [4] was “inactive” each time. In addition, the Potency entry in assay [5], in assay [6], in assay [7], in assay [8], in assay [16] and in [9] was “inactive” in each case. The Potency result in assay [10], in assay [17], in assay [18] and in assay [19] was “inactive” each time. The call in [11] and in assay [12] was inactive.
On to `ClC(Cl)(Cl)c1ccc(C(Cl)(Cl)Cl)cc1`, for which the Potency result in assay [13], in [2], in assay [14], in [15], in assay [3] and in assay [4] was “inactive” in each case. The Potency result in assay [5], in [6], in [7], in [8], in [16] and in assay [10] was “inactive” throughout. Further, the Potency result in [17], in assay [18] and in [19] was “inactive” throughout. In addition, the result in assay [11] and in [12] was inactive.
As to `CN(C)CCCNCCCN`, the Potency result in [1], in [2], in assay [14], in assay [15], in assay [3] and in assay [4] was “inactive” each time. Further, the Potency entry in [5], in [6], in assay [7], in assay [8], in [16] and in assay [10] was “inactive” throughout. In addition, the Potency entry in assay [18] is “inactive”. The compound was classed as inactive in assay [11] and in assay [12]. Moreover, the Potency in assay [17] was 27.2 µM (active).
Turning to `NC(N)=N/N=C/c1c(Cl)cccc1Cl`, the Potency entry in assay [1], in assay [14], in [3], in assay [4], in assay [6] and in [10] was “inactive” throughout. Moreover, the Potency is 23.7 µM (active) in [20], 11.9 µM (active) in [17] and 10.6 µM (active) in assay [18]. Moreover, the outcome in assay [11] and in assay [12] was inactive.
On to `CC1(C)CCC(C)(C)c2cc(NC(=O)c3ccc(C(=O)O)cc3)ccc21`, for which the Potency entry in assay [13], in assay [2], in assay [4], in assay [5], in assay [6] and in assay [7] was “inactive” in each case. Besides, the Potency entry in assay [8], in assay [9], in assay [10] and in [19] was “inactive” in each case. Besides, the compound was called inactive in [11] and in assay [12].
For the compound `CC(C)NCC(O)COc1ccc(CC(N)=O)cc1` (centres undefined), the Potency result in assay [13], in assay [14], in assay [15], in assay [3], in [4] and in assay [5] was “inactive” each time. In addition, the Potency entry in [6], in [8], in assay [10], in assay [18] and in [19] was “inactive” each time. Also, the call in assay [11] and in [12] was inactive.
